Laboratory results published in PubChem BioAssay (NCATS).
Where “and” joins values, the source holds several entries; their conditions need not be identical. Equal values may be shown once. Unmarked numbers belong to inactive results. Calls follow the shape of the full dose curve.
Potency is read from the fitted curve at half-maximal effect.

What follows are compounds tested against Glucocorticoid receptor (Homo sapiens) (UniProt P04150) (assay: GR-EFC Redistribution (AID 451)). Conditions: CHO-K1 GR-EFC translocation, beta-gal luminescence, 2 h.
Glucocorticoid receptor (Homo sapiens), sequence (P04150 whole entry, looked up): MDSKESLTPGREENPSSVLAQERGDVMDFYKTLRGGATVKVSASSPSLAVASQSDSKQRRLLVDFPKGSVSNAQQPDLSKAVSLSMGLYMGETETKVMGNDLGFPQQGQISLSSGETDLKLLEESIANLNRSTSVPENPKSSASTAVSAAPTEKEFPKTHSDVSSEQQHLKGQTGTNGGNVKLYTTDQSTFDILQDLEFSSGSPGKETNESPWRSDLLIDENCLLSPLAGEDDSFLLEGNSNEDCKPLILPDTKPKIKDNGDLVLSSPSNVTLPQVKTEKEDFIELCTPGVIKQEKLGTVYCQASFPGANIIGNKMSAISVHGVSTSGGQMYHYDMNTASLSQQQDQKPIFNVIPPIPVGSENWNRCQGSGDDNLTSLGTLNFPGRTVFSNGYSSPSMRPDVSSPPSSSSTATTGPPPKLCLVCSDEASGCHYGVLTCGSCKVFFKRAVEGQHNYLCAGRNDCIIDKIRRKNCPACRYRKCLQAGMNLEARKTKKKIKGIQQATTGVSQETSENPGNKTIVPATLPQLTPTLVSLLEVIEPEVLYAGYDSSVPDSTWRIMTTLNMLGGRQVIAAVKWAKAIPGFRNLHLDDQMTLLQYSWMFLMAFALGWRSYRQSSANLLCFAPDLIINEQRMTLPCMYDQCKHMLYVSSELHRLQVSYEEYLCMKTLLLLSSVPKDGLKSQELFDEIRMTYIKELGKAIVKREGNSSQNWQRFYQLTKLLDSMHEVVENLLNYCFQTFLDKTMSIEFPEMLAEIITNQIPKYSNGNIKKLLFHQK
Source text: NIH Molecular Libraries Screening Centers Network [MLSCN]
NIH Chemical Genomics Center [NCGC]
The glucocorticoid receptor (GR) is a cytoplasmic receptor that belongs to the nuclear receptor family of ligand-dependent transcription factors. Upon glucocorticoid binding to its receptor, the glucocorticoid-GR complex translocates into the nucleus, where it binds as a dimer to specific DNA sequences (glucocorticoid response elements), enhancing or suppressing transcription of a wide variety of glucocorticoid-responsive genes. In addition to their important roles in normal physiology and metabolism, glucocorticoids are administered exogenously as treatments for a wide variety of allergic, autoimmune, and neoplastic conditions. Identification of compounds that modulate aspects of GR signalling would be useful in dissecting glucocorticoid response pathways as well as developing GR modulators with more targeted clinical effects.
Traditionally, GR modulators have been identified using receptor binding or direct transactivation assays. However, assays for glucocorticoid-dependent nuclear translocation can also be used to screen for compounds affecting GR signaling.
Immunocytochemical staining has been used to assay for GR translocation, but is not suitable for high throughout screening due to the multiple reagent addition and wash steps required. Recently, a novel cell-based GR assay in Enzyme Fragment Complementation (EFC) format was developed by DiscoveRx (Fremont, CA). The assay uses EFC of b-galactosidase (b-gal) as an indicator of GR-translocation in engineered CHO-K1 biosensor cells. The enzyme acceptor (EA) fragment of b-gal resides in the nucleus , as designed through the use of a proprietary set of sequence additions and modifications. The small peptide enzyme donor (ED) fragment of b-gal is fused directly to the C-terminus of GR, and is localized in the cytoplasm is the absence of receptor signaling. Upon binding to a GR ligand, the complex translocates to the nucleus, where intact enzyme activity is restored by complementation and b-gal activity is detected. We optimized this GR-EFC assay in homogenous 1536-well plate assay format for high throughput screening.
NCGC Assay Protocol Summary:
CHO-K1 cells stably expressing NLS-enzyme acceptor fragment (EA) of b-gal and GR-enzyme donor (ED) fragment of b-gal were maintained in F12 medium (Invitrogen, Carlsbad, CA) at 37 Celsius degrees under a humidified atmosphere containing 5% CO2 and 95% air. The medium contained 10% FBS, 2 mM L-glutamine, 50 U/ml penicillin 50 ug/ml streptomycin, and 250 ug/ml hygromycin and 500 ug/ml G418 (Invitrogen).
GR-translocation was measured beta-gal enzyme activity using the PathHunter Detection Kit containing cell membrane permeablizing reagent and beta-gal substrate (DiscoveRx, Fremont, CA). All compounds were screened as titrations from 0.6 nM to 46 uM final concentration. The assay was performed in 1536-well format as follows:
5 uL cell suspension (1,000 cells)/well
Incubation at 37 Celsius degrees for two hours
1.25 uL 1X detection buffer from the kit supplied by DiscoveRx
Incubation at room temperature for one hour
Read plate in luminescence mode in ViewLux plate reader (PerkinElmer)
Keywords: NIH Roadmap, MLSCN, MLI, MLSMR, GR-EFC, GREFC, qHTS, NCGC
For `NCCc1cnc[nH]1`, the Potency was greater than 46 µM. `CCOC(=O)C(C)(C)Oc1ccc(Cl)cc1` was tested, and the Potency was greater than 46 µM. In the case of `CN(C)CCC=C1c2ccccc2C=Cc2ccccc21`, the Potency is reported as > 46 µM and > 20.6 µM and > 9.22 µM. Work on `CN(C)C(=N)N=C(N)N` yielded a Potency greater than 20.6 µM. `O=C(c1ccc(OCCN2CCCCC2)cc1)c1c(-c2ccc(O)cc2)sc2cc(O)ccc12` was tested, and the Potency was > 46 µM and > 20.6 µM. With `CN1CCC(=C2c3ccccc3CC(=O)c3sccc32)CC1` the Potency was > 46 µM and > 20.6 µM. With `CN(C)c1nc(N(C)C)nc(N(C)C)n1` the Potency was > 46 µM and > 20.6 µM. `O=c1c(-c2ccc(O)cc2)coc2cc(O)cc(O)c12` showed a Potency greater than 46 µM. `CN1CCC(=C2c3ccccc3C=Cc3ccccc32)CC1` was tested, and the Potency was > 46 µM and > 20.6 µM. For `COc1ccc2c(c1)c(CC(=O)O)c(C)n2C(=O)c1ccc(Cl)cc1`, the Potency was > 46 µM and > 20.6 µM. `NC(=O)OCC(COC(N)=O)c1ccccc1` gave a Potency greater than 46 µM. In the case of `O=C(c1ccc(F)cc1)C1CCN(CCn2c(=O)[nH]c3ccccc3c2=O)CC1`, the Potency is reported as > 46 µM and > 20.6 µM. `CN(C)C(=O)C(CCN1CCC(O)(c2ccc(Cl)cc2)CC1)(c1ccccc1)c1ccccc1` was tested, and the Potency was > 46 µM and > 20.6 µM. With `CCOC(=O)Nc1ccc(NCc2ccc(F)cc2)nc1N` the Potency was greater than 46 µM. In the case of `Cc1cc(C(C)(C)C)cc(C)c1CC1=NCCN1`, the Potency is reported as > 46 µM and > 20.6 µM. For `Cc1ccc(C(=O)Nc2ccc(S(=O)(=O)O)c3cc(S(=O)(=O)O)cc(S(=O)(=O)O)c23)cc1NC(=O)c1cccc(NC(=O)Nc2cccc(C(=O)Nc3cc(C(=O)Nc4ccc(S(=O)(=O)O)c5cc(S(=O)(=O)O)cc(S(=O)(=O)O)c45)ccc3C)c2)c1`, the Potency was greater than 46 µM. With `Clc1ccc2c(c1)C(N1CCNCC1)=Nc1ccccc1O2` the Potency was > 46 µM and > 20.6 µM. In the case of `NC12CC3CC(CC(C3)C1)C2`, the Potency is reported as > 46 µM and > 20.6 µM. In the case of `Clc1ccccc1C(c1ccccc1)(c1ccccc1)n1ccnc1`, the Potency is reported as > 46 µM and > 20.6 µM. `Cn1ccc2cc3c(cc21)CCN3C(=O)Nc1cccnc1` gave a Potency greater than 46 µM. `CN(C)CCCN1c2ccccc2CCc2ccc(Cl)cc21` was tested, and the Potency was > 46 µM and > 20.6 µM. Work on `N[C@@H](Cc1c[nH]c2ccc(O)cc12)C(=O)O` yielded a Potency greater than 46 µM. With `Cn1c(=O)c2c(ncn2C)n(C)c1=O` the Potency was greater than 46 µM. In the case of `COc1ccc2[nH]cc(CCNC(C)=O)c2c1`, the Potency is reported as > 46 µM and > 20.6 µM. In the case of `CC[C@@]1(O)C(=O)OCc2c1cc1n(c2=O)Cc2cc3c(CN(C)C)c(O)ccc3nc2-1`, the Potency is reported as greater than 9.22 µM. `O=C1c2c(O)ccc(O)c2C(=O)c2c(NCCNCCO)ccc(NCCNCCO)c21` was tested, and the Potency was > 46 µM and > 20.6 µM. With `NS(=O)(=O)c1cc2c(cc1Cl)NCNS2(=O)=O` the Potency was > 46 µM and > 20.6 µM. For `O=C(Nc1ccc([N+](=O)[O-])cc1Cl)c1cc(Cl)ccc1O`, the Potency was > 46 µM and > 20.6 µM. Work on `O=c1[nH]cc(F)c(=O)[nH]1` yielded a Potency greater than 46 µM. For `CN1C(C(=O)Nc2ccccn2)=C(O)c2ccccc2S1(=O)=O`, the Potency was > 46 µM and > 20.6 µM. In the case of `CCC1(c2ccccc2)C(=O)NCNC1=O`, the Potency is reported as > 46 µM and > 20.6 µM. `NC(=O)NO` showed a Potency greater than 46 µM. `NCCS(=O)(=O)O` was tested, and the Potency was greater than 46 µM. For `NCCCCCC(=O)O`, the Potency was > 46 µM and > 20.6 µM. In the case of `COc1nc(C)nc(Cl)c1NC1=NCCN1`, the Potency is reported as > 46 µM and > 20.6 µM. In the case of `Cn1cnc2c1c(=O)[nH]c(=O)n2C`, the Potency is reported as > 46 µM and > 20.6 µM. With `COC(=O)Nc1nc2ccc(C(=O)c3cccs3)cc2[nH]1` the Potency was > 46 µM and > 20.6 µM. Compound `O=C1N(c2ccccc2)c2ccccc2C1(Cc1ccncc1)Cc1ccncc1` has a Potency greater than 46 µM. `CN1CCN(C2=Nc3cc(Cl)ccc3Nc3ccccc32)CC1` was tested, and the Potency was > 46 µM and > 20.6 µM. With `OCCN1CCN(CCCN2c3ccccc3Sc3ccc(C(F)(F)F)cc32)CC1` the Potency was > 46 µM and > 20.6 µM.
